We go through ten compounds from PubChem BioAssay (NCATS).

A short description of assay [1]: Primary qHTS for small molecule stabilizers of the endoplasmic reticulum resident proteome: Secreted ER Calcium Modulated Protein (SERCaMP) assay (AID 1508630). To be noted: SH-SY5Y GLuc-SERCaMP (Gaussia luciferase released on ER calcium loss) secretion, thapsigargin, luminescence; series mostly up to 38.4 µM. The method, boiled down:
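The SH-SY5Y reporter protocol was run at 3 concentrations up to 38.3 uM (primary) or 11 concentrations (follow-up): 16 h compound, 100 nM thapsigargin for 4 h, then extracellular luciferase luminescence.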

Assay [2] concerns the target N-terminal Xaa-Pro-Lys N-methyltransferase 1 (Homo sapiens) (UniProt Q9BV86). Description: Confirmatory qHTS for Inhibitors of N-terminal methyltransferase 1 (NTMT1): MTaseGlo Assay (AID 1645874).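 Also: luminescence from SAH made as NTMT1 methylates SPKRIA peptide using SAM; nearly all actives have a fitted effect of over 65% in size.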 To be noted: NTMT1 enzyme, MTase-Glo SAH luminescence; series mostly up to 100 µM. The method, boiled down: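 SPKRIA peptide at 1 uM was methylated by 125 nM NTMT1 using 100 uM SAM over 30 min at room temperature, following a 15 min compound preincubation. Product SAH was detected luminescently.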
(In qHTS, concentration-response curves come from the screen itself.)

Assay [3] in a line: Primary qHTS for inhibitors of nuclear receptor binding SET domain protein 2 (NSD2) in an isogenic RCH-ACV NSD2 p.E1099K mutant (9B) (AID 1645876). Also: nearly all actives have a fitted effect of over 70% in size. Also: potency is read from the fitted curve at half-maximal effect. The following applies: RCH-ACV NSD2 E1099K (9B) viability, CellTiter-Glo, 72 h; series mostly up to 44.9 µM.
Assay [4] can be described thus: Primary qHTS for inhibitors of nuclear receptor binding SET domain protein 2 (NSD2) in an RCH-ACV wild type WT cells (2C) (AID 1645877). Also: nearly all actives have a fitted effect of over 70% in size. Also: potency is read from the fitted curve at half-maximal effect. The following applies: RCH-ACV (leukaemia line) NSD2 WT (2C) viability, CellTiter-Glo, 72 h; series mostly up to 44.9 µM.
Assay [5] has as its target Cytochrome P450 2C9 (Homo sapiens) (UniProt P11712). Description: Cytochrome P450 family 2 subfamily C member 9 (CYP2C9) small molecule antagonists: luciferase biochemical (cell-free) qHTS assay (AID 1645842; active = well fitted curve in the direction sought with a large enough effect in the repeat runs; an effect the other way counts as inactive or inconclusive; also: nearly all actives have a fitted effect of over 55% in size; also: potency is read from the fitted curve at half-maximal effect). To be noted: P450-Glo CYP2C9 enzyme assay, luciferin luminescence; series mostly up to 57.4 µM. The method, boiled down: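 P450-Glo CYP2C9 system: proluciferin substrate with enzyme in mix containing 0.4% BSA, 10 min at room temperature, then NADPH regeneration solution added and incubated 1 h at 37C. Detection reagent stopped reaction; luminescence read after 20 min as RLU.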

Assay [6] addresses Cytochrome P450 2D6 (Homo sapiens) (UniProt P10635). The assay can be described thus: Cytochrome P450 family 2 subfamily D member 6 (CYP2D6) small molecule antagonists: luciferase biochemical (cell-free) qHTS assay (AID 1645840; active = well fitted curve in the direction sought with a large enough effect in the repeat runs; an effect the other way counts as inactive or inconclusive; also: nearly all actives have a fitted effect of over 55% in size; also: potency is read from the fitted curve at half-maximal effect). To be noted: P450-Glo CYP2D6 enzyme, luciferin luminescence, 1 h; series mostly up to 57.4 µM. The method, boiled down: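 P450-Glo CYP2D6 system: proluciferin substrate converted by enzyme to luciferin, read by luminescence proportional to activity. Enzyme-substrate mix with compound 10 min at room temperature, then NADPH regeneration 1 h before detection reagent.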

Several values for one entry are separate records, joined by “and”; a condition that tells them apart may be missing. Equal values may be shown once. Records with an inconclusive call do not appear. Activity calls are given as the source filed them. Unless noted, calls follow the shape of the dose curve; as a rule, active = well fitted curve in the direction sought with a large enough effect; inconclusive = small, poorly fitted or top-dose-only effect, or another doubt; inactive = no such curve, though single readings can be large; an effect the other way counts as inactive or inconclusive.

Cytochrome P450 2C9 (Homo sapiens), sequence (P11712 whole entry, looked up): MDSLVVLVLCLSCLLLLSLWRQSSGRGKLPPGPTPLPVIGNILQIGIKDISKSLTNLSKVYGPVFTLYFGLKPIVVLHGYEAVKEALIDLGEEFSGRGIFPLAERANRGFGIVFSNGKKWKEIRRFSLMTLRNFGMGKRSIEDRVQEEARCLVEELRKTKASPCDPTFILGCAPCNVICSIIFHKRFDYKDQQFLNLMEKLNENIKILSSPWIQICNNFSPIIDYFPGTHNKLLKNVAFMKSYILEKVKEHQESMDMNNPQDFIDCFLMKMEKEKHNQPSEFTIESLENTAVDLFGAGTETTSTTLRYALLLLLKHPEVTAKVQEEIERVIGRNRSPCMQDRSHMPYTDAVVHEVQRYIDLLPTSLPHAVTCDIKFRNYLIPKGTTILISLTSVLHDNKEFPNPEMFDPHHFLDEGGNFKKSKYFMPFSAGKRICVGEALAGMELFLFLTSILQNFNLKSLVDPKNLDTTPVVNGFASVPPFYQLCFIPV
Cytochrome P450 2D6 (Homo sapiens), sequence (P10635 whole entry, looked up): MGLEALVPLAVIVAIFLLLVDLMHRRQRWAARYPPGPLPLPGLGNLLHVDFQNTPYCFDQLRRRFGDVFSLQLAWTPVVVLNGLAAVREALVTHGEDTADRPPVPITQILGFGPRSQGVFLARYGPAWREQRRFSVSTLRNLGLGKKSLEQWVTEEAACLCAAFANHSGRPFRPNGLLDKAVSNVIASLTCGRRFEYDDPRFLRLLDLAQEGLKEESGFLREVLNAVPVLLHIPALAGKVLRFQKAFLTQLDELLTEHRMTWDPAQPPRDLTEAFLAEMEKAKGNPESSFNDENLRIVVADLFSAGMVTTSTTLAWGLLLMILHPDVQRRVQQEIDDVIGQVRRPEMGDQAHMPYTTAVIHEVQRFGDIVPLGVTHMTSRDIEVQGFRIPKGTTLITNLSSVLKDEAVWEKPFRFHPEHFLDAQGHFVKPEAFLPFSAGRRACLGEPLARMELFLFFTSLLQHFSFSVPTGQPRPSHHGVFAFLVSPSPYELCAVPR
N-terminal Xaa-Pro-Lys N-methyltransferase 1 (Homo sapiens), sequence (Q9BV86 whole entry, looked up): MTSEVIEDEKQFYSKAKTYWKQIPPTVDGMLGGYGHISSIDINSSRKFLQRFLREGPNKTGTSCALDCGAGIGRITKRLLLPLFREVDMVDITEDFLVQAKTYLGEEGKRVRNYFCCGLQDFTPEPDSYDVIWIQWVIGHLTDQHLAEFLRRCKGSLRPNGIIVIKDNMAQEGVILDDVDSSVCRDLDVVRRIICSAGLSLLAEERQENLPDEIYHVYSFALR

For the compound `Cc1cc(N2CCOCC2)cc2[nH]c(-c3c(NC[C@@H](O)c4cccc(Cl)c4)cc[nH]c3=O)nc12`, the Potency result in assay [1] and in assay [2] was “inactive” in each case. In addition, the Potency in assay [3] was 1.66 µM (active); in assay [4], 2.35 µM (active).
As for `NC1(Cc2ccc(Cl)cc2)CCN(c2ncnc3[nH]ccc23)CC1`, the Potency entry in assay [1] and in assay [5] was “inactive” throughout. For the same compound, the Potency in assay [3] is 9.34 µM (active); in assay [4], 8.33 µM (active).
`CNC(=O)CN1CCC(Oc2cc3c(Nc4cccc(Cl)c4F)ncnc3cc2OC)CC1`: the Potency entry in assay [1] is “inactive”. For the same compound, the Potency is 9.52 µM (active) in assay [5]; 16.3 µM (active) and 18.6 µM (active) in assay [3]; 18.6 µM (active) in assay [4].
Regarding `CNC(=O)c1ccc(-c2cnc3ncc(Cc4ccc5ncccc5c4)n3n2)cc1F`, the Potency entry in assay [1], in assay [3] and in assay [4] was “inactive” each time. For the same compound, the Potency in assay [5] is 2.13 µM (active).
As for `Nc1nccc(Oc2ccc(NC(=O)c3c[nH]cc(-c4ccc(F)cc4)c3=O)cc2F)c1Cl`, in assay [1], the Potency result was “inactive”. Besides, the Potency in assay [6] is 3.38 µM (active); in assay [5], 8.49 µM (active); in assay [3], 11.8 µM (active); in assay [4], 10.5 µM (active).
For the compound `COc1cccc(-c2ccc(NC(=O)C3=C(C(=O)O)CCC3)c(F)c2)c1`, the Potency result in assay [1] is “inactive”. Moreover, the Potency in assay [5] was 21.3 µM (active) and 26.8 µM (active); in assay [3], 5.78 µM (active) and 2.95 µM (active); in assay [4] it was 6.49 µM (active) and 3.72 µM (active).
Regarding `Cn1c2cc(S(C)=O)sc2c2cnn(Cc3cccc(N)c3)c(=O)c21` (configuration not stated), the Potency entry in assay [1] was “inactive”. The Potency in assay [5] is 19 µM (active).
Take `CC(C)Nc1cc(C(F)(F)F)cc2nc(NC(=O)c3cccnc3)nn12`: the Potency result in assay [1], in assay [6], in assay [3] and in assay [4] was “inactive” each time.
Take `Cc1c(NC(=O)OC[C@@H]2COCCN2)cn2ncnc(Nc3ccc4c(cnn4Cc4cccc(F)c4)c3)c12`: the Potency entry in assay [1] is “inactive”. Further, the Potency in assay [3] was 16.6 µM (active); in assay [4], 14.8 µM (active).
The matching figures for `Clc1ccc2ncc(-c3cccc(NC4CNC4)n3)n2c1`: “inactive”, “inactive” and “inactive”.
